Measurements taken from PubChem BioAssay (NCI).
Compounds without any hit were thinned out: in the full panel of roughly 79,000, 15% have a hit. Calls of active or inactive are those of the source. Rule as the data show it: active = growth inhibition above about 70%; inactive = the rest.

What was measured:
[1] = NCI Yeast Anticancer Drug Screen. Data for the rad52 strain (AID 147);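 also: 0% = growth of vehicle-treated control cultures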; conditions: S. cerevisiae rad52 mutant growth inhibition, stronger effect = higher value
Method in brief: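 Inhibition of yeast growth, referenced to vehicle controls, was the measured output for a strain with defective DNA damage repair.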

[2] = NCI Yeast Anticancer Drug Screen. Data for the wt1 strain (AID 149);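 also: 0% = growth of vehicle-treated wt1 cultures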; conditions: S. cerevisiae wt1 strain (SPY 50644) growth inhibition, stronger effect = higher value
Method in brief: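 Readout: yeast growth inhibition, normalised to vehicle controls, in the wt1 strain exposed to test compounds.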

[3] = NCI Yeast Anticancer Drug Screen. Data for the rad50EPP+ strain (AID 151);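 also: 0% = growth of vehicle-treated control cultures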; conditions: S. cerevisiae rad50 mutant strain, stronger effect = higher value
Method in brief: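 Genetically defined yeast (rad50EPP+, DNA damage repair alteration) is grown with compound, and inhibition of growth is expressed relative to vehicle-treated controls.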

[4] = NCI Yeast Anticancer Drug Screen. Data for the mgt1 strain (AID 153); conditions: S. cerevisiae mgt1 mutant growth inhibition, stronger effect = higher value
Method in brief: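 In the mgt1 strain, test compounds were added and growth inhibition was determined relative to vehicle-treated controls.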

[5] = NCI Yeast Anticancer Drug Screen. Data for the rad50 strain (AID 155);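 also: 0% = growth of vehicle-only cultures of the same strain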; conditions: S. cerevisiae rad50 strain growth inhibition, stronger effect = higher value
Method in brief: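 Compounds were tested on a yeast strain with an engineered DNA damage repair alteration; the reported value is growth inhibition normalised to vehicle treatment.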

[6] = NCI Yeast Anticancer Drug Screen. Data for the mec2-1 strain (AID 157); conditions: S. cerevisiae mec2-1 strain, stronger effect = higher value
Method in brief: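 Each compound was tested on mec2-1 yeast, a strain altered in DNA damage repair or cell cycle control. Growth inhibition is reported relative to vehicle.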

[7] = NCI Yeast Anticancer Drug Screen. Data for the rad14 strain (AID 159);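 also: 0% = growth of vehicle-treated control cultures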; conditions: S. cerevisiae rad14 strain growth inhibition, stronger effect = higher value
Method in brief: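 Compound-treated yeast with a defined DNA-repair lesion; growth inhibition normalised to vehicle-treated cultures.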

[8] = NCI Yeast Anticancer Drug Screen. Data for the sgs1 mgt1 strain (AID 161);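 also: 0% = growth of cultures given vehicle only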; conditions: S. cerevisiae sgs1 mgt1 strain, stronger effect = higher value
Method in brief: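 Test agents were incubated with a DNA-repair-mutant yeast strain. Growth was then read and compared against vehicle-treated controls.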

[9] = NCI Yeast Anticancer Drug Screen. Data for the CLN2oe strain (AID 163);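 also: 0% = growth of vehicle-only control cultures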; conditions: S. cerevisiae CLN2oe strain, stronger effect = higher value
Method in brief: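 First, the altered yeast strain was treated with each compound; second, its growth was measured; finally, inhibition was derived by comparison with vehicle controls.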

[10] = NCI Yeast Anticancer Drug Screen. Data for the cln2 rad14 strain (AID 165);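 also: 0% = growth equal to vehicle treated cultures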; conditions: S. cerevisiae cln2 rad14 strain, stronger effect = higher value
Method in brief: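 Test compounds were added to cln2 rad14 yeast cultures; inhibition of growth was then determined by comparison with vehicle treatment.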

[11] = NCI Yeast Anticancer Drug Screen. Data for the bub3 strain (AID 167); conditions: S. cerevisiae bub3 mutant strain, stronger effect = higher value
Method in brief: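 Growth of a checkpoint-deficient yeast mutant is measured after compound exposure. Values represent inhibition relative to vehicle.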

[12] = NCI Yeast Anticancer Drug Screen. Data for the wt2 strain (AID 169);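 also: 0% = growth of vehicle-treated yeast cultures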; conditions: S. cerevisiae wt2 strain growth inhibition, stronger effect = higher value
Method in brief: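 The panel's yeast strains carry defined changes in DNA repair or cell cycle genes. Each strain is grown with compound, and growth loss is scored relative to vehicle.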

[13] = NCI Yeast Anticancer Drug Screen. Data for the mlh1 strain (AID 171);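 also: 0% = growth of vehicle-treated control cultures of the same strain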; conditions: S. cerevisiae mlh1 strain growth inhibition, stronger effect = higher value
Method in brief: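 Inhibition values reflect reduced yeast growth in the presence of compound, referenced to vehicle controls, using a strain chosen for its alteration in DNA repair or cell cycle control.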

[14] = NCI Yeast Anticancer Drug Screen. Data for the sgs1 strain (AID 173);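 also: 0% = growth of vehicle-only control cultures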; conditions: S. cerevisiae sgs1 mutant, stronger effect = higher value
Method in brief: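 Vehicle-treated cultures served as reference for growth inhibition of a yeast strain altered in DNA damage repair or cell cycle control after compound exposure.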

[15] = NCI Yeast Anticancer Drug Screen. Data for the mlh1 rad18 strain (AID 175); conditions: S. cerevisiae mlh1 rad18 strain growth inhibition, stronger effect = higher value
Method in brief: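 Inhibition values reflect reduced growth of mutant yeast versus vehicle-treated controls following compound exposure; the mutations affect DNA damage repair.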

[16] = NCI Yeast Anticancer Drug Screen. Data for the rad18 strain (AID 177); conditions: S. cerevisiae rad18 mutant growth inhibition, stronger effect = higher value
Method in brief: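 Steps: expose repair-mutant yeast to compound; measure growth; express as inhibition relative to vehicle control.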

[17] = at 5.0 µM (retest, dose inferred, filed as 0.5)
[18] = at 50.0 µM (retest, dose inferred, filed as 5.0)

Measured: growth inhibition

O=C(Cc1ccccc1)NNc1nc(NNC(=O)c2ccncc2)nc(Nc2ccc(Cl)cc2)n1
active: [11]; [18] 98%
inactive: [1]; at 1.2 µM 16% | [1]; at 3.7 µM 6% | [1]; at 11.0 µM 16% | [1]; at 33.0 µM 14% | [1]; at 100.0 µM 17% | [2]; at 1.2 µM -52% | [2]; at 3.7 µM -3% | [2]; at 11.0 µM 0% | [2]; at 33.0 µM -1% | [2]; at 100.0 µM -1% | [3]; at 1.2 µM 1% | [3]; at 3.7 µM 8% | [3]; at 11.0 µM 6% | [3]; at 33.0 µM 3% | [3]; at 100.0 µM 4% | [4]; at 1.2 µM 1% | [4]; at 3.7 µM 3% | [4]; at 11.0 µM 5% | [4]; at 33.0 µM 3% | [4]; at 100.0 µM -1% | [5]; at 1.2 µM -1% | [5]; at 3.7 µM 0% | [5]; [17] 3% | [5]; at 11.0 µM 0% | [5]; at 33.0 µM -1% | [5]; [18] 38% | [5]; at 50.0 µM 39.2% | [5]; at 100.0 µM 1% | [6]; at 1.2 µM -3% | [6]; at 3.7 µM -5% | [6]; [17] 6% | [6]; at 11.0 µM -1% | [6]; at 33.0 µM 4% | [6]; [18] 22% | [6]; at 50.0 µM 48.2% | [6]; at 100.0 µM -3% | [7]; at 1.2 µM 0% | [7]; at 3.7 µM 4% | [7]; at 11.0 µM 3% | [7]; at 33.0 µM 0% | [7]; at 100.0 µM 2% | [8]; [17] 1% | [8]; [18] 12% | [8]; at 50.0 µM 55.3% | [9]; at 1.2 µM -14% | [9]; at 3.7 µM -9% | [9]; at 11.0 µM -13% | [9]; at 33.0 µM -20% | [9]; at 100.0 µM -24% | [10]; [17] -21% | [10]; [18] 45% | [10]; at 50.0 µM 10.1% | [11]; at 1.2 µM -3% | [11]; at 3.7 µM -5% | [11]; [17] -7% | [11]; at 11.0 µM -4% | [11]; at 33.0 µM -6% | [11]; at 50.0 µM 31.8% | [11]; at 100.0 µM -7% | [12]; at 1.2 µM -4% | [12]; at 3.7 µM 2% | [12]; at 11.0 µM 4% | [12]; at 33.0 µM -1% | [12]; at 100.0 µM -2% | [13]; at 1.2 µM -2% | [13]; at 3.7 µM -1% | [13]; at 11.0 µM 0% | [13]; at 33.0 µM -2% | [13]; at 100.0 µM -3% | [14]; at 1.2 µM 3% | [14]; at 3.7 µM 7% | [14]; at 11.0 µM 7% | [14]; at 33.0 µM 6% | [14]; at 100.0 µM 4% | [15]; [17] 13% | [15]; [18] 14% | [15]; at 50.0 µM 59.9% | [16]; at 1.2 µM 9% | [16]; at 3.7 µM 10% | [16]; at 11.0 µM 19% | [16]; at 33.0 µM 19% | [16]; at 100.0 µM 15%

CCCCCc1c(CCCC)c(=O)[nH]c2cc(CNCC(OC)OC)ccc12
inactive: [1]; at 1.2 µM 15% | [1]; at 3.7 µM 11% | [1]; at 11.0 µM 26% | [2]; at 1.2 µM 1% | [2]; at 3.7 µM 7% | [2]; at 11.0 µM 20% | [3]; at 1.2 µM -8% | [3]; at 3.7 µM -9% | [3]; at 11.0 µM 3% | [3]; at 33.0 µM 10% | [4]; at 1.2 µM -15% | [4]; at 3.7 µM -11% | [4]; at 11.0 µM 58% | [5]; at 1.2 µM 14% | [5]; at 3.7 µM 19% | [5]; [17] 8% | [5]; at 11.0 µM 52% | [6]; at 1.2 µM -9% | [6]; at 3.7 µM -9% | [6]; [17] -7% | [6]; at 11.0 µM 7% | [7]; at 1.2 µM -23% | [7]; at 3.7 µM 24% | [8]; [17] 8% | [8]; [18] 46% | [9]; at 1.2 µM 0% | [9]; at 3.7 µM 11% | [9]; at 11.0 µM 63% | [10]; [17] 26% | [11]; at 1.2 µM -6% | [11]; at 3.7 µM 4% | [11]; [17] 19% | [11]; at 11.0 µM 31% | [12]; at 1.2 µM 7% | [12]; at 3.7 µM 11% | [12]; at 11.0 µM 28% | [13]; at 1.2 µM -5% | [13]; at 3.7 µM 13% | [13]; at 11.0 µM 52% | [14]; at 1.2 µM 10% | [14]; at 3.7 µM 23% | [14]; at 11.0 µM 69% | [15]; [17] 50% | [16]; at 1.2 µM 10% | [16]; at 3.7 µM 19% | [16]; at 11.0 µM 14%
active: [1]; at 33.0 µM 98% | [1]; at 100.0 µM 94% | [2]; at 33.0 µM 98% | [2]; at 100.0 µM 94% | [3]; at 100.0 µM 93% | [4]; at 33.0 µM 98% | [4]; at 100.0 µM 94% | [5]; at 33.0 µM 98% | [5]; [18] 96% | [5]; at 50.0 µM 88.9% | [5]; at 100.0 µM 93% | [6]; at 33.0 µM 98% | [6]; [18] 98% | [6]; at 50.0 µM 91.3% | [6]; at 100.0 µM 95% | [7]; at 11.0 µM 89% | [7]; at 33.0 µM 98% | [7]; at 100.0 µM 93% | [8]; at 50.0 µM 91% | [9]; at 33.0 µM 98% | [9]; at 100.0 µM 94% | [10]; [18] 95% | [10]; at 50.0 µM 86.5% | [11]; at 33.0 µM 98% | [11]; [18] 97% | [11]; at 50.0 µM 91.2% | [11]; at 100.0 µM 94% | [12]; at 33.0 µM 98% | [12]; at 100.0 µM 94% | [13]; at 33.0 µM 98% | [13]; at 100.0 µM 95% | [14]; at 33.0 µM 99% | [14]; at 100.0 µM 95% | [15]; [18] 96% | [15]; at 50.0 µM 87% | [16]; at 33.0 µM 98% | [16]; at 100.0 µM 94%
